Drawing on PubChem BioAssay (EPA / NIEHS), this text covers AC50 and outcome for 40 molecules.

One may read the AC50 as the concentration giving half of the maximal activity seen.

Structures are written as SMILES. Active and inactive are the calls of the source. How the source made its calls: active means hit-call score of the fitted dose curve at least 0.9, where 1 is the maximum; inactive means score below 0.9.

Read-out in this experiment: Glutathione S-transferase M3 (GSTM3), GSTM3 (gene 2947)
Kind of experiment: LTEA_HepaRG_GSTM3: Life Technologies and Expression Analysis (LTEA) Assay for Glutathione S-transferase M3 (GSTM3) using HepaRG (AID 2283501). As to conditions: mRNA level, 48 h; actives raise or lower the signal. How it is done:
LTEA_HepaRG is a cell based, multiplexed-readout assay that uses HepaRG, a human liver cell line, with measurements taken at 48 hours after chemical dosing on a 96-well plate.LTEA_HepaRG_GSTM3 is one of 102 assay component(s) measured in the LTEA HepaRG cell culture assay. It is a marker of Oxidative Stress.Data from the assay component LTEA_HepaRG_GSTM3 was analyzed into 1 endpoint. This assay endpoint, LTEA_HepaRG_GSTM3, was analyzed with bidirectional fitting relative to DMSO as the negative control and baseline of activity. Using a type of inducible reporter, measures of mRNA induction for gain or loss-of-signal activity can be used to understand regulation of transcription factor activity. To generalize the intended target to other relatable targets, this assay endpoint is annotated to the transferase intended target family, where the subfamily is alkyl and aryl transferase.
A total of 1060 chemcials from the ToxCast library were tested in eight-point concentration-response experiments. Cell culture and cytotoxicity assays were conducted at Thermo Fisher Scientific's Custom Services facility (Madison, WI). A single lot of human HepaRG cells (Thermo Fisher Scientific, Frederick, MD) was used for the cell culture experiments. 96-well format collagen type I coated plates of human HepaRG cells were prepared using established methods. Briefly, cryopreserved HepaRG cells were thawed, plated at a density of approximately 100,000 cells/well in HepaRG Thaw, Plate, and General Purpose media (HPRG770, Thermo Fisher Scientific), and incubated for 48 hours. 0.5% DMSO was selected as vehicle control to balance the requisite need of DMSO in HepaRG cultures to maintain differentiation (for example, baseline metabolism, proportions of hepatocytes vs. cholangiocytes), while enabling further hepatic receptor pathway activation (for example, PXR and CAR) in response to chemical exposure. 48 hours after plating, the culture medium was replaced with HepaRG Serum-Free Incudtion Media. Cells were exposed to each test chemical in duplicate and maintained in CO2 incubators for another 48 hours. Chemical plates were thawed to room temperature and 200x concentrations of treatment groups were prepared. 8-point conentration-reponse curves were made with the highest exposure at 100 uM, followed by half-log dilutions, all in 0.5% DMSO. Each test plate contained variouse controls, induction positive controls (1mM phenobarbital), cytotoxicity positive controls ([…] aflatoxin B1), vehicle controls (0.5% DMSO), and total lysis controls (0.5% DMSO). Cell morphology images were taken using an Essen IncuCyte FLR automated microscope, with six 96-well plates imaged in about 24 minutes. Images were captured and exported and JPEG files. Spent culture media was transfered to black-well plates for the LDH assay, and remaining media was sorted at -80 C for later use. Cells were treated with RLT buffer and frozen until shipped for gene expression analysis. Total RNA was isolated from the cell suspension in 75 uL of Buffer RLT (Qiagen, Germantown, MD 20874) by Quintiles/Expression Analysis (Durham, NC) using a custom isolation procedure. Total RNA from each plate well was transferred to a preamplification plate. Fluidigm's 96.96 Dynamic ArrayTM (Fluidigm, Amsterdam, the Netherlands) technology was used for gene expression analyses by quantitative reverse transcription polymerase chain reaction (qRT-PCR, performed by Quintiles/Expression Analysis, Durham, NC)89. Standard TaqManTM Assays (Applied Biosystems/ThermoFisher Scientific, Foster City, CA) were used to assess the expression of 93 genes selected based on their selectivity and sensitivity to important hepatic receptors known to be modulated by environmental chemicals; importance in human hepatocyte functionality; and hepatotoxicity. […]
With `CN(C)c1ccc(C(=C2C=CC(=[N+](C)C)C=C2)c2ccc(N(C)C)cc2)cc1`, the AC50 is 7.35 µM (active).
As to `CCCCCCCCCCCC[N+](C)(C)C`, the half-maximal activity concentration (AC50) was 93.9 µM (active).
With `CC(C)(C)c1csc(-c2cc3cc(OCc4ccccc4CC(=O)O)ccc3o2)n1`, the AC50 was 37.7 µM (active).
In the case of `O=C1O[C@H]([C@@H](O)CO)C(O)=C1O`, the molecule was called inactive.
Still for that read-out and setting: the entry for `CN1C(=O)N(c2ccccc2Br)Cc2cnc(Nc3ccc4c(c3)OCC(CO)O4)nc21` (stereo not given) is “inactive”; for `CCN(Cc1cccnc1)C(=O)c1cccc(Cl)c1[C@]1(C)C(=O)N(Cc2ccc(OC)cc2OC)c2ccc(Cl)cc21` it is “inactive”.
On the same count and under the same terms, for `Cc1ncc(CO)c(CO)c1O` the value was “inactive”; for `NC(=O)c1nc(-c2cccc(-c3cc(F)ccc3OCC(F)(F)C(F)(F)F)c2)n[nH]1`, “inactive”.
As to `COc1cccc([C@H](O)C2CCN(CCc3ccc(F)cc3)CC2)c1OC`, the half-maximal activity concentration (AC50) was 72.9 µM (active).
On the same count and under the same terms, for `CC(=O)N1CCN(c2ccc(OC[C@H]3CO[C@](Cn4ccnc4)(c4ccc(Cl)cc4Cl)O3)cc2)CC1` the value was 22.7 µM (active).
Regarding `Cc1c2ccccc2c(C)c2c1ccc1ccccc12`, the molecule was classed as inactive.
Take `O=C1CCC(C2CCCCC2)CC1`: the molecule was classed as inactive.
On the same count and under the same terms, the entry for `O=C(O)c1ccccc1-n1cc(C(=O)O)c(=O)c2cc(Nc3c(F)cc(F)cc3Cl)c(Cl)cc21` is “inactive”; for `c1ccc2ccccc2c1` it is “inactive”.
Still for that read-out and setting: the entry for `CN1C(=O)CC[C@H]1c1cccnc1` is “inactive”; for `OC12N=C(c3ccccc3)SC1Cc1cc(Cl)ccc12` (stereo not given) it is “inactive”; for `Cc1cc(F)ccc1-c1cc(N2CC[C@@H](O)[C@H]2CO)ncc1N(C)C(=O)C(C)(C)c1cc(C(F)(F)F)cc(C(F)(F)F)c1` it is “inactive”.
On the same count and under the same terms, for `CCCC(=O)OCCC(C)C` the value was “inactive”.
As to `Cc1cc2c(cc1C(F)(F)F)N(C(=O)Nc1ccc(Oc3cccnc3C)nc1)CC2`, the result was inactive.
Still for that read-out and setting: for `O=C(O)Cc1cc(I)c(Oc2ccc(O)c(I)c2)c(I)c1` the value was “inactive”.
The same measure, in the same setting: for `CC1(C)NC(=O)N(c2ccc([N+](=O)[O-])c(C(F)(F)F)c2)C1=O` the value was “inactive”; for `Oc1ccccc1`, “inactive”; for `O=c1[nH]sc2ccccc12`, “inactive”.
On the same count and under the same terms, the entry for `Oc1ccc2ccccc2c1` is “inactive”; for `Clc1cc(Cl)c2c(c1)N=C1CCCCCN1C2` it is “inactive”.
Consider `CCOC(=O)O[C@H](C)OC(=O)c1ccc2c(c1)cc(C(=O)NC1CCN(C(C)C)CC1)n2Cc1cc(-c2ccc(Cl)s2)on1`, for which the call was inactive.
On the same count and under the same terms, for `O=C(Nc1ccc(Cl)cc1)Nc1ccc(Cl)c(Cl)c1` the value was “inactive”.
Still for that read-out and setting: for `CO[C@H]1/C=C/O[C@@]2(C)Oc3c(C)c(O)c4c(O)c(c(/C=N/N5CCN(C)CC5)c(O)c4c3C2=O)NC(=O)/C(C)=C\C=C\[C@H](C)[C@H](O)[C@@H](C)[C@@H](O)[C@@H](C)[C@H](OC(C)=O)[C@@H]1C` the value was “inactive”.
Regarding `CN(C)C(=O)C1(N2CCCCC2)CCN(CC[C@@]2(c3ccc(Cl)c(Cl)c3)CN(C(=O)c3ccccc3)CCO2)CC1`, the concentration at half-maximal activity (AC50) was 27.3 µM (active).
With `O=CCCCC=O`, the call was inactive.
Still for that read-out and setting: for `O=c1ccc2ccccc2o1` the value was “inactive”; for `OCCO`, “inactive”.
`Clc1ccccc1C(c1ccccc1)(c1ccccc1)n1ccnc1`: the molecule was called inactive.
On the same count and under the same terms, for `CCCCCCCCCCCCO` the value was “inactive”.
The same measure, in the same setting: the entry for `CC1=CC(=O)/C(=C(/C)O)C(=O)O1` is “inactive”; for `CC(O)CC(C)(C)O` (stereo not given) it is “inactive”.
Same read-out and setting: for `CC[C@H](NC(=O)c1cc(F)ccc1NS(=O)(=O)c1cccc2cccnc12)c1ccccc1` the value was “inactive”; for `CCCCOC(=O)CC(CC(=O)OCCCC)(OC(C)=O)C(=O)OCCCC`, “inactive”; for `CC/C(=C(/CC)c1ccc(O)cc1)c1ccc(O)cc1`, “inactive”.
As for `CC(C)(C)c1cc(/C=C2\SC(N)=NC2=O)cc(C(C)(C)C)c1O`, the result was inactive.
